Experimental data: PubChem BioAssay AID894 (National Center for Advancing Translational Sciences (NCATS), 2007)
The campaign covered roughly 150,000 compounds. About 6,500 (4.3%) were called active. About 12% were inconclusive and are not listed. The sample as a whole holds a higher share of actives than the screen did. Unmarked numbers belong to inactive results. The call rests on the fitted dose curve; in most records, active means well fitted inhibition curve with a large enough effect (not every such curve was filed as active); inconclusive means small, poorly fitted or top-dose-only effect, or another doubt; inactive means no such curve, though single readings can be large or run the other way.

Target: 15-hydroxyprostaglandin dehydrogenase [NAD(+)] (Homo sapiens) (UniProt P15428)
Sequence (P15428 whole entry, looked up): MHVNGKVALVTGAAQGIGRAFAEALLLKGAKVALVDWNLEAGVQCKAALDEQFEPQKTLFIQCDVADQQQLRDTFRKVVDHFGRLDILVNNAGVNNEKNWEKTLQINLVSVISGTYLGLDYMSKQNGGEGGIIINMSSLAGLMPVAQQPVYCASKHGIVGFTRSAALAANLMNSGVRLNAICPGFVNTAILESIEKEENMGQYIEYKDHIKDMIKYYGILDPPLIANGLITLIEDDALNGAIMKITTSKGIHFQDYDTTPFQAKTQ
Test: qHTS Assay for Inhibitors of HPGD (15-Hydroxyprostaglandin Dehydrogenase)
Details: purified HPGD, NADH fluorescence kinetic, PGE2 substrate; activity change, negative = inhibition: hits give low values
How it was run: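 20 nM HPGD preincubated 15 min at room temperature with compound in 50 mM Tris-HCl pH 8, 0.01% Tween 20. Started with 1 mM NAD+ and 30 uM prostaglandin E2; NADH fluorescence (360/450 nm) read 5 times over 30-s intervals, last minus first.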
On the % scale 0 is the no-effect control and ±100 the full control effect; potency means the concentration at half of the fitted maximal effect.

Compound	activity change, negative = inhibition [%]	Potency
COc1ccc(N2C(=O)C(CC(=O)Nc3ccc(F)cc3)N(CCc3cccs3)C2=O)cc1 (stereo not given)	-5.46	
CCCCN1C(=O)c2ccc(C(=O)Nc3ccc(S(=O)(=O)N(C)C)cc3)cc2C1=O	-11.6	
CSc1nc(-c2ccco2)nn1C(=O)CCc1ccccc1	-14	
CCCN=C1NC(=O)C(CC(=O)NCCc2ccc(OC)c(OC)c2)S1 (stereo not given)	-5.13	
O=c1[nH]c(-c2cccs2)nc2ccccc12		15.8 µM (active)
COc1cc(OC)nc(NC(=O)CCl)n1	-16.6	
COCCCNC(=O)c1ccc2c(c1)ncn2-c1ccccc1OC		11.2 µM (active)
Cc1nc(SCC(=O)c2ccccc2)c([N+](=O)[O-])[nH]1	-5.29	
COc1ccc(N2C(=O)CC(SC(C)C)C2=O)cc1 (stereo not given)	-4.33	
COCCNC(=O)c1ccccc1NS(=O)(=O)c1ccc(C)c([N+](=O)[O-])c1	1.9	
CCOC(=O)c1c(NC(=O)C2CCN(S(=O)(=O)c3ccc(Cl)cc3)CC2)sc2c1CCCC2	-27.2	
Nc1nnc(SCC(=O)Nc2ccc3nc(SCC(=O)Nc4ccccc4)sc3c2)s1		4.47 µM (active)
CC(C)OC(=O)c1cc(NC(=O)C2C3CCC(O3)C2C(=O)O)cc(C(=O)OC(C)C)c1 (stereo not given)	-13.2	
N=c1n(CCc2ccccc2)c2ccccc2n1Cc1ccccc1F	-8.4	
C=CCSC1=C(C#N)C(c2cc(Br)c(O)c(OC)c2)CC(=O)N1 (stereo not given)		17.8 µM (active)
CCOC(=O)CC(NC(=O)C1c2ccccc2Oc2ccccc21)c1ccc(C)cc1 (stereo not given)	6.16	
N#CC1=C(SCc2ccc(C#N)cc2)N=C(N)C(c2nc(-c3ccccc3)cs2)C12CCCCC2 (stereo not given)	-15.3	
COC(=O)c1ccc(COC(=O)c2c(C)nn(Cc3ccccc3Cl)c2Cl)o1	-23	
CC(Sc1nc2cc(Cl)ccc2s1)C(=O)Nc1ccc2c(c1)OCO2 (stereo not given)	-22.7	
O=C(CNS(=O)(=O)c1ccccc1)NCC(=O)OCc1ccccc1F	0.393	
CCn1c(SCC(=O)NCC2CCCO2)nc2cc(S(=O)(=O)N3CCCCC3)ccc21 (stereo not given)	-12.7	
COc1cc(OC)cc(-c2nc3nc(C)c(CCC(=O)NCc4ccco4)c(C)n3n2)c1	-10.9	
Cc1ccc(S(=O)(=O)N/N=C\c2cc3c(cc2[N+](=O)[O-])OCO3)cc1	-28.1	
COc1ccc(CCNC(=O)c2ccco2)cc1	-3.27	

Compound	activity change, negative = inhibition [%]	Potency
O=C(Nc1ccc2c(c1)CCC2)c1cccc(S(=O)(=O)Nc2ccccc2Cl)c1	-11.7	
COC(=O)C1=C(C(=O)OC)[C@@H]2N(C)c3ccccc3[C@@]23C[C@@H](C(=O)OC)N(S(=O)(=O)c2cccs2)C3=N1	-9.16	
Cc1ccc(S(=O)(=O)C2C(=O)NC3(C)CC2c2ccccc2O3)cc1 (stereo not given)	-19.6	
CC(=O)[C@H](C(c1ccccc1)N1CCOCC1)N1CCOCC1 (stereo not given in full)	-6.44	
C=CCN(CC=C)S(=O)(=O)c1ccc(C(=O)Nc2nc3c(s2)CCc2ccccc2-3)cc1	-28.8	
Cc1cc(C)c(C#N)c(SCC(=O)NN2CC(=O)N(c3ccccc3F)CC2=O)n1	-14	
O=C(NNC(=S)NCc1ccccc1)c1ccc(OC(F)F)cc1	-6.63	
O=C(Cn1[nH]c(=O)c2ccccc2c1=O)Nc1cccc(-c2nnc3n2CCCCC3)c1		14.1 µM (active)
Nc1nc(SCC(=O)NNc2c(Cl)cc(Cl)cc2Cl)n[nH]1		35.5 µM (active)
Cc1ccc(C(=O)N2CCN(C(=O)N3CCOCC3)CC2)cc1	3.86	
Cn1c(=O)c2cn(-c3cccc4ccccc34)cc2n(C)c1=O	-20.9	
FC(F)(F)Oc1ccc(NC(=S)NCc2ccccc2)cc1	-11.2	
NC1CCN(O)C1=O (stereo not given)	-4.5	
CCCc1noc2c1/C(=N\O)CCC2	-17.1	
CSC(=S)N/N=C/c1c[nH]c2ccccc12	-6.73	
Cc1nnc(SCc2cc(=O)[nH]c(N3CCN(Cc4ccccc4)CC3)n2)s1		10 µM (active)
COc1ccc(/C=N/OCC(=O)N(Cc2ccccc2)c2ccccc2C(=O)O)cc1	-8.65	
c1ccc(COc2nsnc2N2CCOCC2)cc1	-17.1	
O=C(c1cccc2ccccc12)N1CCN(c2ccccc2F)CC1	-14.2	
O=S(=O)(NCC1CCCO1)c1cnc(Cl)c(Cl)c1 (stereo not given)	-16.1	
CCOC(=O)c1ccc(N2C(=O)CC(Sc3nc(O)c(CC)c(=O)[nH]3)C2=O)cc1 (stereo not given)	-10.7	
NS(=O)(=O)c1ccc(N=Cc2ccc(Br)s2)cc1	-0.454	
COc1ccc(CNC(=O)CN(Cc2ccc(Cl)cc2)S(C)(=O)=O)cc1	-5.79	
O=C(COC(=O)/C=C/c1cccc(Cl)c1)NCCc1ccccc1	-5.17	

Compound	activity change, negative = inhibition [%]	Potency
S=c1[nH]nc(-c2cccnc2)n1/N=C/C(Cl)=C\c1ccccc1		1.58 µM (active)
CC1(C)CC(CCC(=O)Nc2ccccc2Cl)C(=O)O1 (stereo not given)	-12.3	
O=C(CCc1ccccc1)Nc1nn[nH]n1	-9.52	
COC(=O)Cc1ccc(N(Cc2ccccc2F)S(=O)(=O)c2ccc(Br)cc2)cc1	-19.6	
Cc1ccc(S(=O)(=O)N2CCC(C(=O)N[C@@H](C)C(=O)NCc3ccco3)CC2)cc1	-1.88	
C=CCNC(=O)c1cc2nc(C3CC3)cc(C(F)F)n2n1	-7.97	
Cc1nnc(-c2ccc(Oc3ccc(C)c(C)c3)c([N+](=O)[O-])c2)o1		10 µM (active)
CCCCCCC(=O)N(O)C1CC(=O)N(c2ccccc2)C1=O (stereo not given)		15.8 µM (active)
NS(=O)(=O)c1ccc(CNC(=O)c2ccc(Cl)cc2[N+](=O)[O-])cc1	-16.4	
N#Cc1ccc(C(=O)Nc2nc(-c3cccs3)c(C(=O)C(F)(F)F)s2)cc1	3.33	
CCN(CC)c1ccc2oc(=O)c(C)nc2c1	-16.7	
C=CCn1c(CCNC(=O)c2cccs2)n[nH]c1=S	-27.1	
c1nc(COc2nsnc2N2CCOCC2)cs1		31.6 µM (active)
COCCn1c(=O)[nH]c(=O)c2cc(C(=O)c3cc(OC)ccc3O)cnc21		25.1 µM (active)
COc1ccc(C2CC(c3ccccc3)=NN2C(=O)CSc2nccc(=O)[nH]2)cc1 (stereo not given)	-5.74	
COc1cccc([C@@H]2Oc3ccc(Br)cc3C(=O)[C@H]2OC(=O)NCc2ccc3c(c2)OCO3)c1	-12.1	
O=[n+]1c2c(n([O-])c3cc(Br)ccc31)CCC2		11.2 µM (active)
O=C(Nc1nc2cc3c(cc2s1)OCCO3)c1cccc(S(=O)(=O)N2CCOCC2)c1	-10.8	
CCC1CCCCN1C(=S)Nc1ccc(C(C)=O)cc1 (stereo not given)	-21.2	
COc1ccc(NC(=S)NC2CCS(=O)(=O)C2)cc1 (stereo not given)	-7.38	
Cn1c(=O)c(Sc2ccc(Cl)cc2)c(O)c2ccccc21	-12.7	
CCNc1nc(NC(C)C)nc(N2CC(=O)N(CC(=O)OCC)C2=N)n1	-1.19	
COc1nc(N(C)C)nc(N2CC(=O)N(CCNS(=O)(=O)c3ccc(C)cc3)C2=N)n1	-10.5	
Cc1nc2ccccc2n1CC(=O)N/N=C/c1cccs1	-4.95	

Compound	activity change, negative = inhibition [%]	Potency
O=C(COC(=O)CCC(=O)c1cccs1)NCc1ccco1	-9.26	
O=C(Cn1cnc2c(cnn2-c2ccccc2)c1=O)NCc1ccccc1	-9.12	
OC[C@H]1O[C@@H](n2cnc3c(NC4CCCC4)ncnc32)[C@H](O)[C@H]1O	-4.78	
Cc1nn(-c2ccccc2)c2c1C(c1cccc([N+](=O)[O-])c1)N(c1ccccc1)C(=O)N2 (stereo not given)	-6.84	
CCCC/C(C)=N/NC(=O)NC1CCCCC1	-6.12	
COc1ccc(-n2nnc3c(=O)n(CC(=O)N4CCC(Cc5ccccc5)CC4)cnc32)cc1	-23.8	
O=C(Cc1ccc2c(c1)CCCC2)Nc1ccccc1Cl		3.16 µM (active)
S=c1[nH]nc(-c2ccccc2)n1/N=C/c1c[nH]c2ccccc12		2 µM (active)
COc1ccc(N2CCN(C(=O)CSc3ncnc4c3cnn4-c3ccc(OC)cc3)CC2)cc1	-8.74	
Cc1cc(SCC(=O)c2ccccc2)nc(SCC(=O)c2ccccc2)n1		28.2 µM (active)
O=C(CSc1nc(-c2ccco2)cc(C(F)(F)F)n1)NCc1cccs1	-3.58	
c1ccc(-n2ncc3c(N4CCCC4)ncnc32)cc1	-12.9	
CCn1ncc(CNC(=O)C2(C)CC2(Br)Br)c1C (stereo not given)		14.1 µM (active)
CC1CN(C(=O)c2ccc3c(c2)OCO3)OC(c2ccccc2)O1 (stereo not given)	-4.25	
COc1cc(SC)ccc1C(=O)NCCOc1ccccc1Cl	-18.8	
CCC(=O)Nc1c(C)n[nH]c1C	-8.91	
O=C(CCl)NNc1cccc(Cl)n1		28.2 µM (active)
CN1CCN(c2ccc(S(=O)(=O)N3CCCCC3)cc2NC(=O)Cc2ccccc2F)CC1	3.83	
COCC(C)NC(=O)c1ccc(Cl)c(Cl)c1 (stereo not given)	-23	
O=C(c1ccc(S(=O)(=O)N2CCOCC2)cc1)N1CCN(c2ccccc2)CC1	-5.22	
O=C(c1ccc(S(=O)(=O)c2ccccc2)cc1)N1CCCCCC1		17.8 µM (active)
C=CCNC(=O)c1csc(-c2ccccc2)n1		15.8 µM (active)
COc1ccc(N(C(=O)c2cccnc2)S(=O)(=O)c2ccc3c(c2)n(C)c(=O)n3C)cc1	-4.39	
